PI5P4Ka inh: blocks human PI5P4K alpha kinase activity; P48426; max response, %; PI5P4Kalpha enzyme, ADP-Glo luminescence, 60 min; stronger effect = lower value; AID 652105; 330,000 compounds, 1.2% hits; active means max response of -50% or lower; inconclusive means between -30% and -50%; inactive means -30% or higher; further: value at the top dose of about 77 µM; on the % scale 0 is the no-effect control and ±100 the full control effect
Target sequence (P48426 whole entry, looked up): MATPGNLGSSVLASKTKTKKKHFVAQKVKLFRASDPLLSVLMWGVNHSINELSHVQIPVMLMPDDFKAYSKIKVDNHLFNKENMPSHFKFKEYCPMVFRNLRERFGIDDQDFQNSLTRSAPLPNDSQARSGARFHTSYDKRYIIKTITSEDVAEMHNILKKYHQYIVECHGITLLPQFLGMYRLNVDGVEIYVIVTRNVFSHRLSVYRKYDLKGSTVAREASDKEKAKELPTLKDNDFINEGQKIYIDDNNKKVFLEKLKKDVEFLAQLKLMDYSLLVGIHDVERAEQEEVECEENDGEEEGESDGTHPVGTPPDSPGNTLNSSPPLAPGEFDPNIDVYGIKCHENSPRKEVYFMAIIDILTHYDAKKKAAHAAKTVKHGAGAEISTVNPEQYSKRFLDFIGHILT
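ADP-Glo luminescence end-point after a 60 min room-temperature kinase reaction. PI5P4Kalpha and substrate in HEPES pH 7.4 buffer with EGTA, 0.1% CHAPS and 5% DMSO; ATP at 5 microM final.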
BAZ2B inh: inhibitors of human BAZ2B bromodomain; 360,000 compounds, 4.4% hits; Q9UIF8; Potency, µM (highest dose often 114 µM), without a hit: at the top dose activity change, negative = inhibition, most hits filed as inhibitors; AlphaScreen BAZ2B-H3K14Ac peptide displacement; further: potency means the concentration at half of the fitted maximal effect; on the % scale 0 is the no-effect control and ±100 the full control effect; nearly all actives have a fitted effect of over 60% in size
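AlphaScreen displacement: compounds (up to 110uM) incubated 30 min at room temperature with a preformed 50 nM BAZ2B/50 nM biotinylated H3K14Ac peptide complex in PBS pH 7.4 with Tween-20. Donor and acceptor beads at 10 ug/mL final added, 20 min light-protected before reading.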
HP1b chromo inh: HP1-beta chromodomain-methylated histone interaction inhibition. P83916. AlphaScreen HP1-beta / biotin-H3K9me3 peptide binding. Potency, µM (highest dose often 114 µM), for inactives: at the highest dose activity change, negative = inhibition, hits mostly inhibitors. 390,000 compounds, 0.56% hits. AID 540317; further: potency means the concentration at half of the fitted maximal effect; nearly all actives have a fitted effect of over 70% in size
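HP1-beta protein (50 nM final) preincubated 30 min at room temperature with biotinylated H3(1-18)K9me3 peptide (50 nM) in PBS pH 7.4, 0.01% Tween-20, then compound added for 30 min. AlphaScreen streptavidin donor/nickel chelate acceptor beads (10 ug/mL final), 30 min dark, luminescence read.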
PLK1 PBD block: PLK1 (human) polo-box domain binding inhibition; P53350; Plk1 PBD binding of FITC phosphopeptide, fluorescence polarization; Potency, µM, for inactives: max response, negative = inhibition, hits mostly inhibitors; 360,000 compounds, 2.8% hits; further: potency means the concentration at half of the fitted maximal effect; series mostly up to about 57 µM; on the % scale 0 is the no-effect control and ±100 the full control effect; nearly all actives have a fitted effect of over 65% in size
JMJD2A Tudor: inhibitors of human JMJD2A Tudor domain | AlphaScreen JMJD2A-Tudor / H3K4me3 peptide binding | Potency, µM (titrated, usually from 114 µM), for inactives: at the highest dose activity change, negative = inhibition, most hits filed as inhibitors | 390,000 compounds, 4.4% hits | AID 504339; further: potency means the concentration at half of the fitted maximal effect; on the % scale 0 is the no-effect control and ±100 the full control effect; nearly all actives have a fitted effect of over 50% in size
G9a block: blocks human histone lysine methyltransferase G9a. G9a H3K9 monomethylation, AlphaScreen, 2 h. 350,000 compounds, 8.8% hits. Potency, µM (titrated, usually from 102 µM), inactives show at the top dose activity, negative = inhibition, most hits filed as inhibitors; further: potency means the concentration at half of the fitted maximal effect; on the % scale 0 is the no-effect control and ±100 the full control effect; nearly all actives have a fitted effect of over 75% in size
Target sequence (Q96KQ7 913-1193 limits assumed): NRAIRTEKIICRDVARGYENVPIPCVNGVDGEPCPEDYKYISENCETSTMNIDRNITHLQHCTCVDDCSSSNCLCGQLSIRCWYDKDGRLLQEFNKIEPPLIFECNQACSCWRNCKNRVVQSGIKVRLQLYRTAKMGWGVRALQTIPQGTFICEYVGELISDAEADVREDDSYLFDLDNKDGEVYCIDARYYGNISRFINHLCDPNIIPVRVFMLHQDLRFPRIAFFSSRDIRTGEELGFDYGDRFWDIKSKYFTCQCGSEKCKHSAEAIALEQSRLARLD
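Step 1: enzyme (final 20 nM) with compound, 15 min RT. Step 2: substrate peptide 500 nM and SAM 20 uM, 2 h RT. Step 3: anti-H3K9me1 antibody and AlphaScreen beads, 10 min, then plate read.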
The depositor's hits bear a star; ? = inconclusive; nt = no result given; [ ] = dose if it differs, or a comment. Rows were chosen to be rich in hits. Some 12% of all compounds tested hit in one or more screens of this group. Unless noted, the call rests on the fitted dose curve; in most records, active means well fitted curve in the direction sought with a large enough effect; inconclusive means small, poorly fitted or top-dose-only effect, or another doubt; inactive means no such curve, though single readings can be large; an effect the other way counts as inactive or inconclusive.

SMILES	PI5P4Ka inh	BAZ2B inh	HP1b chromo inh	PLK1 PBD block	JMJD2A Tudor	G9a block
O=c1c(N2CCN(c3cccc(Cl)c3)CC2)csc2ccccc12	nt	?	-10%[57 µM]	nt	40µM*	?
CCOc1cc2c(cc1OCC)C(c1c(F)cccc1Cl)CC(=O)N2 (stereo not drawn)	nt	-2%	14%	nt	-20%	-10%[59 µM]
Clc1ccccc1Nc1nc(NCc2ccccc2)nc2ccsc12	1	nt	nt	-7%	nt	nt
O=C(CSc1oc(-c2ccccc2)nc1S(=O)(=O)c1ccccc1)NCC1CCCO1 (stereo not drawn)	5	-16%	16%	-1%	-18%	-10%
COc1cc(OC)c(OC)cc1CN1CCc2nc(Nc3ccc4c(c3)OCCO4)ncc2C1	nt	45µM*	-13%	nt	56µM*	14µM*
O=C(C1=C(O)C(=O)N(c2nccs2)C1c1ccccc1)c1cc2ccccc2o1 (stereo not drawn)	-52*	40µM*	-14%	?	-32%	3.5µM*
O=C(Cc1ccc(Br)cc1)N1CCCCCC1	-3	4%	39%	-3%	-4%	7%[12.7 µM]
COc1cc(OC)cc(C(=O)Nc2ccc3nc4c(c(Nc5ccc(OC)c(OC)c5)c3c2)CCCC4)c1	nt	10µM*	?	nt	?	18µM*
Nc1cccc(CCc2ccncc2)c1	-5	?	33%	-5%	-16%	?
Cc1cc(C)c(S(=O)(=O)Nc2ccc3oc4c(c3c2)CCCC4)cc1C	nt	-29%	17%	nt	?	?
S=C1NCCOCCOCCOCCOCCN1	nt	1%	29%	-5%	-2%	?
COc1cc(-c2nc3sccn3c2Nc2cccc(C)c2)ccc1O	nt	13µM*	?	nt	45µM*	11µM*
Cc1noc(C)c1CCC(=O)Nc1cc(C(=O)O)ccc1Cl	-5	nt	nt	-2%	nt	nt
C(/Oc1ccccc1)=C1\Nn2c(nnc2-c2cc(-c3ccccc3)n[nH]2)S1	nt	nt	24%[57 µM]	nt	-11%[57.1 µM]	nt
Nc1n[nH]c(N)c1N=Nc1ccc(Cl)cc1	14	45µM*	-33%	-4%	35µM*	-15%[59 µM]
S=c1[nH]ncn1-c1ccccn1	1	?	?	-13%	20µM*	?
N#Cc1ccsc1NC(=O)c1ccccn1	-11	10µM*	9%	-13%	20µM*	?
Cc1ccc(C)c(NC(=O)N2CCC(N3CCN(Cc4ccc(F)cc4)C(=O)C3=O)CC2)c1	nt	-8%	23%	nt	-17%	3%[59 µM]
COc1cccc(NC(=S)Nc2cccc3ccccc23)c1	2	?	-1%	-19%	-33%	?
COc1ccc(C)cc1NC(=O)CSc1nc(=O)n(Cc2ccco2)c2c1CCC2	nt	-36%	10%	nt	-25%	-45%[59 µM]
N#Cc1ccsc1NC(=O)CCc1ccccc1	6	?	14%	-10%	-14%	25µM*
S=c1[nH]nc(-c2cccnc2)n1/N=C/C=C/c1ccco1	-21	45µM*	35%	-3%	20µM*	nt
CSCCC1Nc2ccc(S(=O)(=O)N3CCOCC3)cc2NC1=O (stereo not drawn)	1	nt	29%	-28%	-19%	3.2µM*
Cc1cc(NCCCn2ccnc2)n2nc(-c3ccc(F)cc3)cc2n1	nt	?	19%	-8%	-28%	-47%[12.7 µM]
CC[n+]1cc(-c2ccccc2)nc(N2CCOCC2)n1	nt	-5%	6%	-12%	32µM*	10µM*
SMILES	PI5P4Ka inh	BAZ2B inh	HP1b chromo inh	PLK1 PBD block	JMJD2A Tudor	G9a block
COc1cc(OC)c(CNC2CCCCCC2)cc1Br	-8	?	-12%	-2%	10µM*	35µM*
Cc1cccc(C)c1OCc1cn(CC(=O)c2ccc(O)cc2)nn1	-5	nt	15%	-20%	89µM*	nt
C=CCN1C(c2ccccc2)=CS/C1=C(/C#N)c1nnc(N2CCOCC2)n1-c1ccccc1	-7	-34%	14%	21µM*	?	?
COc1ccccc1N(C)S(=O)(=O)c1ccc(C(=O)N(CC(N)=O)C(C)C)cc1	6	89µM*	30%	-6%	-10%	-5%
CCCNC(=O)COC(=O)/C=C/c1ccc(C)o1	-9	-16%	23%	-8%	-15%	50µM*
CC(=O)N1CCC[C@@]2(CCN(C(=O)Nc3cccc(C#N)c3)C2)C1	nt	nt	nt	nt	nt	5%[12.7 µM]
Cn1c(CNC(=O)c2ccc(F)cc2)cc2ccccc21	-2	-6%	11%	-28%	-2%	nt
Cc1cc(C(=O)NNC(=O)c2ccc(C)c([N+](=O)[O-])c2)c(C)o1	0	-6%	9%	0%	-17%	7%
CCOc1ccc(NC(=O)c2c(NCc3sccc3C)sc3c2CCCCC3)cc1	nt	-38%	-22%	nt	?	8.9µM*
Cc1ccc(C(=O)NCC(=O)NCC(c2cccs2)N(C)C)cc1C (stereo not drawn)	3	nt	5%	-6%	3%	nt
COc1cccc2c1C(=O)c1c(O)c3c(c(O)c1C2=O)C[C@](O)(C(C)=O)C[C@H]3O[C@@H]1C[C@@H](N)[C@@H](O)[C@@H](C)O1	-2	45µM*	-11%	?	?	?
CCOc1cccc(C2C(C(=O)c3ccc(C)o3)=C(O)C(=O)N2CCCn2ccnc2)c1 (stereo not drawn)	-1	?	-5%	2%	?	0%[0.501 µM]
C[C@@H]1CN([C@@H](C)CO)C(=O)c2cc(Br)cnc2O[C@@H]1CN(C)S(=O)(=O)c1ccc(F)cc1	-1	nt	nt	-23%	nt	nt
Cc1cccc(OCCOCCN2CCNCC2)c1C	9	-27%	9%	?	-19%[57.1 µM]	-14%[59 µM]
CC1CCc2c(sc(/N=C/N(C)C)c2C#N)C1 (stereo not drawn)	2	40µM*	-4%	-4%	-31%	22µM*
COC(=O)CCC(=O)c1oc2ccc(Br)cc2c1N	nt	7%	12%	-10%	-5%	-8%[59 µM]
COc1cccc(-n2ccnc2SCC(=O)Nc2cccc(C)c2C)c1	nt	?	-2%[57 µM]	nt	-35%	?
CC1CCc2c(C(=O)Nc3cccc(-c4nn[nH]n4)c3)csc2C1 (stereo not drawn)	-11	-28%	19%	?	-26%	50µM*
Cc1cccc(-n2c3nc(=O)[nH]c(=O)c-3cc3c(Cl)cccc32)c1C	nt	2%	39%	nt	-11%	-41%[59 µM]
Cn1c(=O)[nH]c2cc3ccccc3cc21	1	4%	20%	-3%	0%	1.3µM*
N#CC1(NC(=O)COc2ccc(S(=O)(=O)N3CCCC3)cc2[N+](=O)[O-])CCCCC1	0	-23%	1%	4%	-14%	14µM*
COc1cc(Cl)c(C)cc1NC(=O)c1cnc(N2CCCCC2)c2ccccc12	nt	20%	54%[57 µM]	nt	34%	73%[59 µM]
O=C(O)c1ccccc1C(=O)Nc1n[nH]c(=S)s1	nt	32µM*	28µM*	27µM*	13µM*	1.4µM*
COc1ccc(C2Nc3ccccc3C(=O)N2Cc2ccccc2)cc1COc1ccc(NC(=O)c2ccccc2)cc1 (stereo not drawn)	nt	nt	nt	nt	-26%	nt
CCOc1cc(C=NN2CCCCCC2)ccc1O	-2	nt	?	-2%	50µM*	nt

Bioassay records deposited in PubChem BioAssay by National Center for Advancing Translational Sciences (NCATS).
